Test [1] can be described thus: CEETOX_H295R_PROG: CeeTox H295R High-throughput Steroidogenesis Assay for Progesterone (PROG) (AID 2283442).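 On AC50: human H295R adrenal cells primed with 10 µM forskolin before dosing; progesterone secreted into medium by H295R cells measured by HPLC-MS/MS.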 The following applies: actives raise or lower the signal. Put shortly:
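Steps: seed H295R cells and let them adhere overnight; prime 48 h with 10 uM forskolin; dose with compound in DMSO at 0.1% final for 48 h; extract medium steroids with MTBE; measure progesterone by LC-MS/MS. MTT viability was run in the same wells.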

A short description of test [2]: CEETOX_H295R_TESTO: CeeTox H295R High-throughput Steroidogenesis Assay for Testosterone (TESTO) (AID 2283457). The note with it: actives raise or lower the signal. Put shortly: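 H295R, passage ≤10, 48 h dosing; media extracted with MTBE → HPLC-MS/MS for testosterone; 7-pt standard curve sets LLOQ/ULOQ; bidirectional fit vs DMSO; MTT viability same wells.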
Read-out in test [3]: Tumor necrosis factor receptor superfamily member 6 (Homo sapiens) (UniProt P25445)
The experiment in a line: LTEA_HepaRG_FAS: Life Technologies and Expression Analysis (LTEA) Assay for Fas cell surface death receptor (FAS) using HepaRG (AID 2283447). The note with it: mRNA level, 48 h; actives raise or lower the signal. The procedure, abridged:
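FAS transcript level was measured by TaqMan qRT-PCR against three housekeeping genes after 48 h chemical exposure. Cells were HepaRG, 0.5% DMSO vehicle, with a top concentration of 100 uM and half-log dilutions over eight points, in duplicate.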

Read-out in test [4]: Fatty acid synthase (Homo sapiens) (UniProt P49327)
The test is described as follows: LTEA_HepaRG_FASN: Life Technologies and Expression Analysis (LTEA) Assay for Fatty Acid Synthase (FASN) using HepaRG (AID 2283448). The note with it: mRNA level, 48 h; actives raise or lower the signal. Put shortly:
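FASN expression changes, up or down relative to 0.5% DMSO, were measured by qRT-PCR in human HepaRG cells after 48 h treatment with chemicals at eight concentrations (half-log steps from 100 uM).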

Read-out in test [5]: Cyclin D2 (CCND2), CCND2 (gene 894)
The experiment in a line: LTEA_HepaRG_CCND2: Life Technologies and Expression Analysis (LTEA) Assay for Cyclin D2 (CCND2) using HepaRG (AID 2283449). The note with it: mRNA level, 48 h; actives raise or lower the signal. Put shortly: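 Read-out is CCND2 mRNA level measured by qRT-PCR in human HepaRG liver cells and normalised to three housekeeping genes. Chemicals were applied for 48 h at up to 100 uM, with gain or loss fitted relative to 0.5% DMSO.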

Read-out in test [6]: Cyclin Dependent Kinase Inhibitor 1A (CDKN1A), CDKN1A (gene 1026)
The test is described as follows: LTEA_HepaRG_CDKN1A: Life Technologies and Expression Analysis (LTEA) Assay for Cyclin Dependent Kinase Inhibitor 1A (CDKN1A) using HepaRG (AID 2283450). The following applies: mRNA level, 48 h; actives raise or lower the signal. Put shortly: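 Read-out is CDKN1A mRNA by TaqMan qRT-PCR, normalized to three housekeeping genes and fitted in both directions against the DMSO baseline. Human HepaRG cells were treated 48 h with test chemicals up to 100 uM in half-log steps, 0.5% DMSO.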

Read-out in test [7]: Cyclin D1 (CCND1), CCND1 (gene 595)
The experiment in a line: LTEA_HepaRG_CCND1: Life Technologies and Expression Analysis (LTEA) Assay for Cyclin D1 (CCND1) using HepaRG (AID 2283451). The following applies: mRNA level, 48 h; actives raise or lower the signal. Put shortly:
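HepaRG plated 48 h, medium switched to serum-free induction medium, chemicals added in duplicate (top 100 uM, half-log steps, 0.5% DMSO) for 48 h, cells lysed, RNA measured by TaqMan qRT-PCR.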

Read-out in test [8]: catalase (CAT), CAT (gene 847)
The test is described as follows: LTEA_HepaRG_CAT: Life Technologies and Expression Analysis (LTEA) Assay for catalase (CAT) using HepaRG (AID 2283452). The following applies: mRNA level, 48 h; actives raise or lower the signal. The procedure, abridged:
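Expression of CAT was quantified by TaqMan qRT-PCR with ACTB/GAPDH/POLR2A normalization after 48 h chemical exposure of HepaRG. Eight-point half-log series, top 100 uM, in 0.5% DMSO; gain or loss fitted against vehicle.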

Read-out in test [9]: flavin-containing dimethylaniline monooxygenases 3 (FMO3), FMO3 (gene 2328)
The test is described as follows: LTEA_HepaRG_FMO3: Life Technologies and Expression Analysis (LTEA) Assay for flavin-containing dimethylaniline monooxygenases 3 (FMO3) using HepaRG (AID 2283453). The note with it: mRNA level, 48 h; actives raise or lower the signal. The procedure, abridged: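 Differentiated HepaRG cells in serum-free induction medium, exposed 48 h in duplicate to 8 half-log concentrations up to 100 uM in 0.5% DMSO. FMO3 mRNA by qRT-PCR, normalized to ACTB, GAPDH, POLR2A; bidirectional fit vs DMSO.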

Read-out in test [10]: Cytochrome P450 (CYP1A1), CYP1A1 (gene 1543)
The experiment in a line: LTEA_HepaRG_CYP1A1: Life Technologies and Expression Analysis (LTEA) Assay for Cytochrome P450 (CYP1A1) using HepaRG (AID 2283454). The following applies: mRNA level, 48 h; actives raise or lower the signal. The procedure, abridged: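 HepaRG, 48 h post-plating switched to serum-free induction medium; 8-pt conc-response (top 100 uM, half-log, 0.5% DMSO), duplicates, 48 h. Lysis in RLT, TaqMan qRT-PCR for CYP1A1; gain or loss vs DMSO.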

Read-out in test [11]: CFLAR gene, CFLAR (gene 8837)
The experiment in a line: LTEA_HepaRG_CFLAR: Life Technologies and Expression Analysis (LTEA) Assay for CFLAR gene using HepaRG (AID 2283455). The note with it: mRNA level, 48 h; actives raise or lower the signal. Put shortly: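 HepaRG, 48 h exposure, 8-pt conc-response (100 uM top, half-log), 0.5% DMSO vehicle, duplicates. CFLAR expression by qRT-PCR; ACTB/GAPDH/POLR2A normalization; gain or loss fit vs DMSO baseline.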

Read-out in test [12]: Forkhead box O1 (FOXO1), FOXO1 (gene 2308)
The experiment in a line: LTEA_HepaRG_FOXO1: Life Technologies and Expression Analysis (LTEA) Assay for Forkhead box O1 (FOXO1) using HepaRG (AID 2283456). The note with it: mRNA level, 48 h; actives raise or lower the signal. The procedure, abridged: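 Readout is FOXO1 transcript level by multiplexed qRT-PCR against three housekeeping genes, curve-fitted in both directions relative to 0.5% DMSO vehicle. Human HepaRG cultures received chemicals for 48 h, up to 100 uM in half-log steps.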

Read-out in test [13]: growth arrest and DNA damage 45 (GADD45A), GADD45A (gene 1647)
The experiment in a line: LTEA_HepaRG_GADD45A: Life Technologies and Expression Analysis (LTEA) Assay for growth arrest and DNA damage 45 (GADD45A) using HepaRG (AID 2283458). The note with it: mRNA level, 48 h; actives raise or lower the signal. The procedure, abridged:
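Cells plated and cultured 48 h, switched to serum-free induction medium, then dosed for 48 h (100 uM top, half-log dilutions, 0.5% DMSO). RNA was isolated and transcript measured by Fluidigm qRT-PCR.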

Read-out in test [14]: Forkhead box O3 (FOXO3), FOXO3 (gene 2309)
The experiment in a line: LTEA_HepaRG_FOXO3: Life Technologies and Expression Analysis (LTEA) Assay for Forkhead box O3 (FOXO3) using HepaRG (AID 2283459). The note with it: mRNA level, 48 h; actives raise or lower the signal. Put shortly:
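HepaRG, 48 h post-dose; 8 conc., half-log from 100 uM, 0.5% DMSO, duplicates; serum-free induction medium. Readout: FOXO3 mRNA, TaqMan qRT-PCR, housekeeping-normalized. Bidirectional curve fit vs DMSO baseline.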

Read-out in test [15]: ABC Transporter (ABCB1), ABCB1 (gene 5243)
The test is described as follows: LTEA_HepaRG_ABCB1: Life Technologies and Expression Analysis (LTEA) Assay for ABC Transporter (ABCB1) using HepaRG (AID 2283460). The following applies: mRNA level, 48 h; actives raise or lower the signal. The procedure, abridged:
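Expression of ABCB1 was quantified by qRT-PCR against three housekeeping genes after human HepaRG cultures received test chemicals for 48 hours. Concentrations spanned eight half-log steps topping at 100 uM in 0.5% DMSO; gain or loss of signal was fitted relative to vehicle.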

Read-out in test [16]: growth arrest and DNA damage 45 (GADD45B), GADD45B (gene 4616)
The test is described as follows: LTEA_HepaRG_GADD45B: Life Technologies and Expression Analysis (LTEA) Assay for growth arrest and DNA damage 45 (GADD45B) using HepaRG (AID 2283461). The following applies: mRNA level, 48 h; actives raise or lower the signal. The procedure, abridged: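 HepaRG, ~100,000 cells/well, 48 h plating; serum-free induction medium; cpd 100 uM top, half-log x8, 0.5% DMSO, duplicate, 48 h; lysis in RLT, RNA isolation, qRT-PCR; norm ACTB/GAPDH/POLR2A; bidirectional fit vs DMSO.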

Read-out in test [17]: ABC Transporter (ABCC3), ABCC3 (gene 8714)
The experiment in a line: LTEA_HepaRG_ABCC3: Life Technologies and Expression Analysis (LTEA) Assay for ABC Transporter (ABCC3) using HepaRG (AID 2283462). The note with it: mRNA level, 48 h; actives raise or lower the signal. The procedure, abridged: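 Human HepaRG, 48 h dosing, 8-pt half-log series from 100 uM, 0.5% DMSO vehicle, duplicates. ABCC3 mRNA by TaqMan qRT-PCR, housekeeping-normalized; bidirectional curve fit vs DMSO.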

Read-out in test [18]: ABC Transporter (ABCB11), ABCB11 (gene 8647)
The test is described as follows: LTEA_HepaRG_ABCB11: Life Technologies and Expression Analysis (LTEA) Assay for ABC Transporter (ABCB11) using HepaRG (AID 2283463). The note with it: mRNA level, 48 h; actives raise or lower the signal. Put shortly: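 ABCB11 transcript levels are read by Fluidigm TaqMan qRT-PCR after 48 h chemical treatment of human HepaRG cells. Concentrations span 100 uM downward in half-log steps with 0.5% DMSO; gain or loss is fitted against DMSO controls.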

Read-out in test [19]: ABC Transporter (ABCC2), ABCC2 (gene 1244)
The test is described as follows: LTEA_HepaRG_ABCC2: Life Technologies and Expression Analysis (LTEA) Assay for ABC Transporter (ABCC2) using HepaRG (AID 2283464). The note with it: mRNA level, 48 h; actives raise or lower the signal. The procedure, abridged:
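HepaRG, 48 h post-plating; serum-free induction medium; cpd 8-pt, 100 uM top, half-log, 0.5% DMSO, duplicate, 48 h. Readout: ABCC2 mRNA by qRT-PCR, norm. ACTB/GAPDH/POLR2A. Bidirectional fit vs DMSO baseline.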

Read-out in test [20]: Broad substrate specificity ATP-binding cassette transporter ABCG2 (Homo sapiens) (UniProt Q9UNQ0)
The experiment in a line: LTEA_HepaRG_ABCG2: Life Technologies and Expression Analysis (LTEA) Assay for ABC Transporter (ABCG2) using HepaRG (AID 2283465). The note with it: mRNA level, 48 h; actives raise or lower the signal. The procedure, abridged: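 Read-out is ABCG2 mRNA induction or loss quantified by qRT-PCR after 48 h chemical treatment of human HepaRG cells, normalized to three housekeeping genes. Concentrations reached 100 uM top in half-log steps; fitting was bidirectional against 0.5% DMSO.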

Activity calls are given as the source filed them. How the source made its calls: active means hit-call score of the fitted dose curve at least 0.9, where 1 is the maximum; inactive means score below 0.9.

Fatty acid synthase (Homo sapiens), sequence (P49327 whole entry, looked up): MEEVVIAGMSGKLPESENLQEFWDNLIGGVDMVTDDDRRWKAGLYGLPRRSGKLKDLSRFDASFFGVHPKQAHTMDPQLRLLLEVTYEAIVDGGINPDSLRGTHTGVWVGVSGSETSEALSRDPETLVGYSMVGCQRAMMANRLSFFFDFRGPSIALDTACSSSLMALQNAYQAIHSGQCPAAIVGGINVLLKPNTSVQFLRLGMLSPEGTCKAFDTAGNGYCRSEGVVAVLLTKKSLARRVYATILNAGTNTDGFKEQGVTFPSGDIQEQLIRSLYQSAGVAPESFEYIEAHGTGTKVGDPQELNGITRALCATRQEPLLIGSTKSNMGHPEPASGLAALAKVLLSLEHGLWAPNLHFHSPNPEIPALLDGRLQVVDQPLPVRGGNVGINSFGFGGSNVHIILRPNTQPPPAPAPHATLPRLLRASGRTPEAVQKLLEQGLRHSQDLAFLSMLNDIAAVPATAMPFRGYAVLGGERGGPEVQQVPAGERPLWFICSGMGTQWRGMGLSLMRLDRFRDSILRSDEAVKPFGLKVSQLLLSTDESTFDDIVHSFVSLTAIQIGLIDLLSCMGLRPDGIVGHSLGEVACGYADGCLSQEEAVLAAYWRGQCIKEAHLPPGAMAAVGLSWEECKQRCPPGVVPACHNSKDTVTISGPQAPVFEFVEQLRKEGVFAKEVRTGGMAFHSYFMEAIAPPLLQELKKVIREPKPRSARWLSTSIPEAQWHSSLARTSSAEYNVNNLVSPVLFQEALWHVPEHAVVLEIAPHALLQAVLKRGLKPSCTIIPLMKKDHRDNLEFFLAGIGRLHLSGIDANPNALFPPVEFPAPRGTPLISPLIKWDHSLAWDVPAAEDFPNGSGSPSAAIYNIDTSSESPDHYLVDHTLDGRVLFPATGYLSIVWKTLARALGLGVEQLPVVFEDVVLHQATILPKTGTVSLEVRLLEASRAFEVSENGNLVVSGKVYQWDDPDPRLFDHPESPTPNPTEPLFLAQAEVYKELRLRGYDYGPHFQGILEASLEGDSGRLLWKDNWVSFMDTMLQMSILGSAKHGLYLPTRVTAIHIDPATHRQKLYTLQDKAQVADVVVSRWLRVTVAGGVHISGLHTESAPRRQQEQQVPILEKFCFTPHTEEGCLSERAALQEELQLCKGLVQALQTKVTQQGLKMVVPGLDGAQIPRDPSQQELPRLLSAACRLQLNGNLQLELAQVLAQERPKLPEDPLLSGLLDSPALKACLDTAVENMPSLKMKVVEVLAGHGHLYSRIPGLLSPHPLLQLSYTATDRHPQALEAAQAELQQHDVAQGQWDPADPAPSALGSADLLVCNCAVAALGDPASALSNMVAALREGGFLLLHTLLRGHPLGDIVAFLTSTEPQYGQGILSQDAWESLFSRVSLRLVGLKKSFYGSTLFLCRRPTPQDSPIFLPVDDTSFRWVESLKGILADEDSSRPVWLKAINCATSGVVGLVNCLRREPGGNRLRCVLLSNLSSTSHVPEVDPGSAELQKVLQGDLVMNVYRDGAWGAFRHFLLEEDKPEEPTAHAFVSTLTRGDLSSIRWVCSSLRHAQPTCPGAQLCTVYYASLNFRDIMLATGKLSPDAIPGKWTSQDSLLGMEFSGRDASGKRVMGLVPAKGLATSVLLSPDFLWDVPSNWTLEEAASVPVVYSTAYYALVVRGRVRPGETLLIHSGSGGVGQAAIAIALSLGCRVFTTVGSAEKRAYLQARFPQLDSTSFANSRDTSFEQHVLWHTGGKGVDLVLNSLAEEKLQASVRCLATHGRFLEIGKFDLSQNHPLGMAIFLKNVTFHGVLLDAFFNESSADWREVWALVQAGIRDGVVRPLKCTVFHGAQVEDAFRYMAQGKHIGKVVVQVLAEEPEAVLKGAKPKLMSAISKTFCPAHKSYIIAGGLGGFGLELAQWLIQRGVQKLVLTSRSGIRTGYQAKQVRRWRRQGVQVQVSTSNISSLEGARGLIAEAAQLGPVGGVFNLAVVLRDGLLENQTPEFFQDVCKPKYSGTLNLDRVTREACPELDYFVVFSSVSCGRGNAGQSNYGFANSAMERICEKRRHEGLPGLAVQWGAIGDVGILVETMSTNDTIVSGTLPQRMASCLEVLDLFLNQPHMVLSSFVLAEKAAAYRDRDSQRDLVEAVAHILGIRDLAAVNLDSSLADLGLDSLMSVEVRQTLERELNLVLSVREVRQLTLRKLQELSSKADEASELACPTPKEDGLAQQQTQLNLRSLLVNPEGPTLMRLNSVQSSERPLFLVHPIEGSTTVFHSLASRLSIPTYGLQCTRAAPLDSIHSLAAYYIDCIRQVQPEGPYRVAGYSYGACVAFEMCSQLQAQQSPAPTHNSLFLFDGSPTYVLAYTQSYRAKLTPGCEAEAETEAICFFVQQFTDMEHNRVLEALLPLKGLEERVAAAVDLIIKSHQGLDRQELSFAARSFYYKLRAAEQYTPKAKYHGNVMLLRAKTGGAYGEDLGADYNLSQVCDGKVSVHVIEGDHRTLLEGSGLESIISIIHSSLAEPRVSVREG
Broad substrate specificity ATP-binding cassette transporter ABCG2 (Homo sapiens), sequence (Q9UNQ0 whole entry, looked up): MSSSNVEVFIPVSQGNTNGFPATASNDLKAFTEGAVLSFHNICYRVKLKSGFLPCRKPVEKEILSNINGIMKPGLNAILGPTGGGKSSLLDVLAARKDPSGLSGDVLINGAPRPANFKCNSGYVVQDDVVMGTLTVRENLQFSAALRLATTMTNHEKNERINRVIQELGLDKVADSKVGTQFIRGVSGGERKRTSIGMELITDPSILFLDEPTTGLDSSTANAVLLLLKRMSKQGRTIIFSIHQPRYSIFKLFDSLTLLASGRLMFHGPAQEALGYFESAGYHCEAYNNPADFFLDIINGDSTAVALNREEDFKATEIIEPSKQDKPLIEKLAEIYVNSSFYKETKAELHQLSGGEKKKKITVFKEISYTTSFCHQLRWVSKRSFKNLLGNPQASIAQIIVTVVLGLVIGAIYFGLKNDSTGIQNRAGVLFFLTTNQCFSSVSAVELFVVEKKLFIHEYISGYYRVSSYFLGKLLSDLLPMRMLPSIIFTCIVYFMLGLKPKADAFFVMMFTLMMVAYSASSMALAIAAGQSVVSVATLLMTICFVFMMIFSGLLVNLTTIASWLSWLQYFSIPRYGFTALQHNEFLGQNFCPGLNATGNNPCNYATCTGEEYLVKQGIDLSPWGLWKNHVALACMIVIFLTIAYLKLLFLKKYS

With `CC(C)(C)c1cccc(O)c1`, the outcome in test [1] and in test [2] was inactive.

`CCCc1ccc(O)cc1`: the result in [1] was inactive.

Turning to `OCC=Cc1ccccc1`, the outcome in test [1] was inactive.

The term AC50 denotes the midpoint of the concentration-response curve, whichever way the signal moves. On to `C[C@]12CC[C@@H]3c4ccc(O)cc4CC[C@H]3[C@@H]1CC[C@@H]2O`, for which the concentration at half-maximal activity (AC50) in test [1] is 5 µM (active); in test [6] it was 80.3 µM (active); in test [10] it was 66.1 µM (active); in test [15], 6.57 µM (active); in test [18], 50 µM (active); in test [19], 41.2 µM (active). Besides, the AC50 in test [20] was 3.03 µM (active). For the same compound, the outcome in test [3], in [4], in test [5], in test [7], in test [8] and in test [9] was inactive. For the same compound, the compound was called inactive in test [11], in [12], in [13], in test [14], in [16] and in [17].

For `O=C(OCc1ccccc1)c1ccccc1O`, the AC50 in [1] was 50 µM (active).

As to `CC(=O)C1=C(C)[C@@H]2C[C@@]3(C1)[C@H](C)CC[C@H]3C2(C)C`, in [1], the compound was classed as inactive.

Turning to `C=C(C)C(N)=O`, the compound was classed as inactive in [3], in [4], in [5], in test [6], in test [7] and in test [8]. For the same compound, the outcome in test [9], in [11], in [12], in [13], in test [14] and in test [15] was inactive. Moreover, the result in test [16], in test [17], in [18], in test [19] and in test [20] was inactive. For the same compound, the concentration at half-maximal activity (AC50) in [10] was 50 µM (active).

Values taken from PubChem BioAssay (EPA / NIEHS).
